Most compounds without a hit are left out; they make up all but 11% or so of the library.
hNpr1 antagonist: Natriuretic polypeptide receptor (hNpr1) antagonism - Primary qHTS; Atrial natriuretic peptide receptor 1 (Homo sapiens), P16066; HEK293 hNpr1 GloSensor cGMP, ANP-stimulated luminescence; Potency, µM (top dose mostly 46.3 µM), for the others: at the top dose activity change, negative = inhibition, usual class: inhibitors; hit rate 1.6% among 76,000; AID 1347048, 2019; calls by dose curve; also: nearly all actives have a fitted effect of over 60% in size
Target sequence (P16066 whole entry, looked up): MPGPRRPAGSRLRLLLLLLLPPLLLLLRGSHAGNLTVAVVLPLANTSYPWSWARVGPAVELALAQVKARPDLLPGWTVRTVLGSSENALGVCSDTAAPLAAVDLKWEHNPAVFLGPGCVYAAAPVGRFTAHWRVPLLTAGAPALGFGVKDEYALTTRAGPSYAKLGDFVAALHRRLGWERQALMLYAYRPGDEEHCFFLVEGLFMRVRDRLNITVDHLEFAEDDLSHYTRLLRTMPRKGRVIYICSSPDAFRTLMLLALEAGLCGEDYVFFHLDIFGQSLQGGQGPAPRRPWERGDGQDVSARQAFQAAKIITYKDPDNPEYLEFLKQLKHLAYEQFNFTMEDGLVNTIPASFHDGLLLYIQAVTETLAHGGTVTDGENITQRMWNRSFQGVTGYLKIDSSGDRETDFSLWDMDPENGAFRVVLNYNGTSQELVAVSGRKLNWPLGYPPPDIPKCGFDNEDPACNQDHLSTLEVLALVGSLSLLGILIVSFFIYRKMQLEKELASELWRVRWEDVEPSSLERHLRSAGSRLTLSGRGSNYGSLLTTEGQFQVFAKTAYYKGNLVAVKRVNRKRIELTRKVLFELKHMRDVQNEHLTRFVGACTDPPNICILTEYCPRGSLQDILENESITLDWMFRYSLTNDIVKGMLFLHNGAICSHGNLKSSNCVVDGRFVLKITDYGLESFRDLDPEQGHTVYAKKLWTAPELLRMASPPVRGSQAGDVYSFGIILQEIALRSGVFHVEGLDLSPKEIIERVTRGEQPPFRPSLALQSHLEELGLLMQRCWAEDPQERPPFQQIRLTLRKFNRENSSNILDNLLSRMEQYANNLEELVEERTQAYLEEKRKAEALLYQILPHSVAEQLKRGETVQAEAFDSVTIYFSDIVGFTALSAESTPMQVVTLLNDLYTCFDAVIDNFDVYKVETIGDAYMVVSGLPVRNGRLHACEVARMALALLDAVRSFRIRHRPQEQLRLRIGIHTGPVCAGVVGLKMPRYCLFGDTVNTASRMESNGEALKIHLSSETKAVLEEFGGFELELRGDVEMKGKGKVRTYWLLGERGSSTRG
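HEK293 cells stably expressing human Npr1 and cGMP GloSensor pGS-40F, loaded 2 h with 2% GloSensor reagent, given compound 30 min at room temperature. Luminescence read before and 20 min after 0.1 nM hNppA.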
NIH3T3 tox: Cytotoxic Profiling in NIH 3T3 Cell Line of Diverse Libraries Using Quantitative High-Throughput Screening | NIH 3T3 viability, CellTiter-Glo ATP luminescence, 48-72 h | Potency, µM (top dose mostly 96.7 µM), for inactives: at the highest dose activity change, negative = cytotoxicity, most hits filed as inhibitors | hit rate 4.3% among 94,000 | AID 1345082, 2018; also: nearly all actives have a fitted effect of over 55% in size
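Cells were seeded at 400 per well, treated with pin-transferred compound, and kept 48 or 72 hr at 37 °C before CellTiter-Glo addition and luminescence imaging of cellular ATP.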
FLuc inh: Firefly luciferase inhibition profiling of diverse chemical library using quantitative high-throughput screening | Luciferin 4-monooxygenase (Photinus pyralis), P08659 | purified P. pyralis luciferase, luminescence, biochemical | Potency, µM (titrated, usually from 115 µM), usual class: inhibitors | hit rate 2.5% among 76,000; also: nearly all actives have a fitted effect of over 65% in size
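FLuc 10nM, D-luciferin 10uM, ATP 10uM, Mg acetate 10mM, Tris acetate pH 7.5, Tween/BSA; cpd qHTS; enzyme added last; CCD luminescence.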
HEK293 tox: Cytotoxic Profiling in HEK 293 Cell Line of Diverse Libraries Using Quantitative High-Throughput Screening; HEK 293 viability, ATP luminescence (CellTiter-Glo), 48-72 h; Potency, µM (highest dose often 115 µM), for inactives: top-dose activity change, negative = cytotoxicity, hits mostly inhibitors; hit rate 6.6% among 94,000; AID 1345083, 2018; also: nearly all actives have a fitted effect of over 60% in size
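qHTS cytotoxicity; HEK 293, 250 cells/well; compound pinned; 48 or 72 hr, 37 degree Celsius, 5% CO2, 95% humidity; CellTiter-Glo, 10 min RT; luminescence (ATP).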
Numbers without * were called inactive; i = inactive; ? = inconclusive; · = no result given; [ ] = remark or other dose. Unless noted, calls follow the shape of the dose curve; as a rule, active = well fitted curve in the direction sought with a large enough effect; inconclusive = small, poorly fitted or top-dose-only effect, or another doubt; inactive = no such curve, though single readings can be large; an effect the other way counts as inactive or inconclusive. % is scaled to controls: 0 for no effect and ±100 for the full control effect; potency is read from the fitted curve at half-maximal effect.

SMILES | hNpr1 antagonist | NIH3T3 tox | FLuc inh | HEK293 tox
O=C1N(Cc2cccnc2)C(=O)C2(CCN(Cc3cc(F)ccc3F)CC2)N1CCc1ccccc1 | 2% | ? | i | 40µM*
CC(NC(=O)C1CN(C2CCCC2)C(=O)N1)c1ccc(F)cc1 (stereo not drawn) | · | -9%[138 µM] | · | -22%[172 µM]
Cc1nn(-c2ccc(C(F)(F)F)cc2)c(C)c1[C@@H]1C=C[C@@H](NC(=O)NC(C)C)C1 | ? | ? | 14µM* | 35µM*
CCOc1ccccc1CN1CCC2(CCN(C(=O)C3CCCC3)CC2)Oc2ccccc21 | -12% | ? | i | 35µM*
Fc1ccccc1-c1noc(-c2nc(C3CC3)no2)n1 | ? | -21% | 4.5µM* | ?
COc1ccc(Nc2cc3c(cn2)NCCN(Cc2ccccc2)C3)cn1 | 0%[70.6 µM] | ? | i | ?
CC1(CNCc2ccccc2)COc2ccc(C(=O)NCc3cccs3)cc2N1 (stereo not drawn) | -11%[70.6 µM] | ? | i | ?
Cc1nc(-c2ccccc2)n(Cc2cccc(C(F)(F)F)c2)c(=O)c1CCO | 1% | ? | i | 50µM*
O=C1c2cnc(-c3ccc(O)c(F)c3)nc2OCCN1c1ccccc1 | -25%[70.6 µM] | 8.9µM* | ? | 45µM*
O=C(Cc1ccccc1)NCC1CN(C(=O)Cc2cccc(Oc3ccccc3)c2)CC12CN(c1ccccc1)C2 (stereo not drawn) | -17% | ? | i | ?
COCc1ccc2c(c1)c(OC(C)(C)C(=O)Nc1ccccn1)nn2CCC(C)C | -21%[70.6 µM] | 45µM* | i | 89µM*
O=C(Nc1ccc([C@@H](O)[C@H]2COCC(=O)N2CCCc2ccccc2)cc1)c1ccco1 | 6%[70.6 µM] | -9%[138 µM] | ? | -12%[172 µM]
CN1CCN(C(=O)c2csc(N3CCN(c4ccc(Cl)cc4)CC3)n2)CC1 | -11% | ? | ? | ?
O=C(Nc1cccc(-c2ccc(N3CCCC3)nn2)c1)Nc1c(F)cccc1F | -17% | ? | 14µM* | ?
O=C(CCC1CCCN(S(=O)(=O)c2cccc(F)c2)C1)NCC1CC1 (stereo not drawn) | -30% | -24% | i | -31%
O=C(C1CC1)N1CCC(Oc2ccccc2)C1 (stereo not drawn) | -8% | -5% | i | -3%
Cn1nc(-c2ccncc2)cc1NC(=O)C(C)(C)C | · | -34%[138 µM] | · | -13%[172 µM]
CCCN1C(=O)Cc2ccccc2C1C(=O)N1CCN(c2ccccc2)CC1 (stereo not drawn) | -1% | -10% | i | ?
Cc1nn2c(c1-c1ccccc1N1CCCC1)N(C(=O)C(C)C)CCC2 | 6%[70.6 µM] | ? | i | 35µM*
CN(C)c1cccc(C(=O)NCC2CCN(c3cc(-c4ccccc4)[nH]n3)CC2)c1 | -15% | ? | 16µM* | ?
CCC(=O)N1CCC2(CC1)CN(c1ccccc1)C2=O | 1% | -9% | i | i
CN1CCN(C(=O)c2nc3sccn3c2-c2ccc(C(F)(F)F)cc2)CC1 | · | -10% | · | -14%
CNC(=O)c1cc(-c2ccc(C)cc2)cc2c1OCCN2Cc1cccnc1 | 6%[70.6 µM] | ? | i | ?
CC1=C[C@@H](CNCc2ccccn2)[C@H](C(C)C)C[C@H]1Cc1nnc(-c2ccc(N(C)C)cc2)o1 | -28% | ? | i | 11µM*
Cc1nnc2ccc(N3CCC(NC(=O)NC4CCCC4)CC3)nn12 | · | -15% | · | i
SMILES | hNpr1 antagonist | NIH3T3 tox | FLuc inh | HEK293 tox
O=C(CNC(=O)c1cccc(-c2ccc(C(F)(F)F)cc2)c1)NCCC1CCCCC1 | · | 22µM* | · | 22µM*
O=C(NCc1cccnc1)c1nc(-c2cccc(F)c2)c2cnccn12 | -19% | -25% | i | ?
COCc1nc(CCNC(=O)c2cnn3c(C)c(Cc4ccccc4Cl)c(C)nc23)no1 | 0% | ? | i | ?
O=C(CCCc1ccccc1)N1CCC2(CC1)CN(C1CCC1)CC2CO (stereo not drawn) | -28% | ? | ? | ?
Cc1ccncc1C(=O)N1CC(N(C)Cc2cccnc2)C1 | -2% | 5% | 35µM* | 1%
CN(C)c1cccc(C(=O)N2CCN(c3cc(-c4ccc(Cl)cc4)[nH]n3)CC2)c1 | -24% | ? | 28µM* | ?
CC1(C)[C@H](Cc2cc(CN3CCCCC3)on2)C[C@@H]1NCc1ccccn1 | -4%[70.6 µM] | 112µM* | i | ?
CN(c1ccc(Cl)c(Cl)c1)C1CNC1 | · | 100µM* | · | 112µM*
O=C(CCn1ccn2nc3c(c2c1=O)CCCC3)Nc1ccc2c(c1)OCO2 | -15% | -11% | ? | ?
CC1(C(=O)NC2CCOCC2)CN(Cc2ccccc2)Cc2ccc(Nc3ccccc3)nc21 (stereo not drawn) | -13% | 32µM* | i | ?
CC1(C(=O)N2CCN(c3ccccn3)CC2)CCc2cnc(NCc3ccccc3)nc21 (stereo not drawn) | -8%[70.6 µM] | ? | i | 100µM*
O=C1CCC2(C(=O)NCc3cc(F)ccc3F)CCCC=C2N1Cc1ccccc1 (stereo not drawn) | · | -24% | · | ?
c1ccc(CN[C@@H]2C[C@@H]3CO[C@H](c4ccccc4)C[C@@H]3C2)cc1 | · | -26% | · | ?
Cc1ccc2nc3n(c2c1)[C@@H](CNS(=O)(=O)Cc1ccccc1)COC3 | ? | ? | i | ?
COc1ccccc1CNC(=O)CNC(=O)c1cccc(-c2ccc(C(F)(F)F)cc2)c1 | · | ? | · | 35µM*
O=C(NC1CC1)c1cn2cc(-c3ccc(C(F)(F)F)cc3)sc2n1 | · | -38% | · | -22%
COc1ccc(C2Cn3cnc(C(=O)N4CCC(C(=O)NCc5ccc(C)cc5)CC4)c3CO2)cc1 (stereo not drawn) | -1% | i | i | 10%
O=C(c1nccc2ccccc12)N1CCC(n2cc(-c3nc(-c4ccccc4)no3)nn2)C1 (stereo not drawn) | ? | ? | 45µM* | 28µM*
O=C(c1ccsc1)N1CCN(c2cc(-c3ccc(Cl)cc3)[nH]n2)CC1 | -26% | 25µM* | i | ?
Cc1ccc(C2Cn3nnc(C(=O)N4CCC(C(=O)NC(C)c5ccc(F)cc5)CC4)c3CO2)cc1 (stereo not drawn) | 5% | ? | 35µM* | ?
Cn1ccc(NC(=O)c2ccc3c(c2)NC(C)(CNCc2ccccc2)CO3)n1 (stereo not drawn) | -7%[70.6 µM] | -16%[138 µM] | i | ?
Cc1ncsc1CN1CCCCCCNC(=O)[C@@H]2C[C@@H](C(=O)N3CCc4ccccc4C3)C[C@@H]21 | -18% | -19% | i | 89µM*
